# Experimental data as given in PubChem BioAssay AID651871 (Sanford-Burnham Center for Chemical Genomics, 2012).
# “And” between values parts separate entries of the source, which are not always exact repeats. Equal entries are not always repeated.
# Test system: HL-1
# Assay: cardiomyocyte survival under oxidative or metabolic stress – cell-based, panel, H9c2 and HL-1, ATP luminescence, set 2, SAR follow-up (AID 651871);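 also: cells exposed to stressor for 2 h before ATP readout; reference of the scale not given here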
# Conditions: H9c2/HL-1 cardiomyocytes, 2-deoxyglucose stress, with 2-deoxyglucose, run 16, at 19.8 µM (top of the series)
compound,measurement,value
COc1ccc2c(c1OC)C(=O)N1c3ccccc3C(=O)N(Cc3cccc(Cl)c3Cl)C21 (stereo unspecified),activity (protection/inhibition),50.9% and 45%
